# Test results published in PubChem BioAssay.
# Where “and” joins values, the source holds several entries; their conditions need not be identical. Equal entries are not always repeated. Calls of active or inactive are those of the source. Rule as the data show it, unless noted: active = inhibition above about 80%; inactive = the rest.
# What was measured:
# [1] = growth inhibition, single agent or in combination, cell-based, chromothripsis tumors, cisplatin or BGB combos (AID 1671449); settings: LFS_MB_P medulloblastoma cells;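 also: cells exposed for 96 hours; 0% = vehicle DMSO and 100% = killing by high DMSO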
# [2] = BT084 cell growth, single and combined drugs, ICGC_MB145, cisplatin and BGB IC40 combos (AID 1671461); settings: BT084 medulloblastoma cells, drug combinations, stronger effect = higher value;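 also: cells exposed to drugs for 96 hours; 0% = vehicle DMSO and 100% = high DMSO full killing control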
# [3] = growth inhibition, single agent and combos, cell-based, chromothripsis tumors, cisplatin or BGB combos (AID 1671450); settings: HDN33 neuroblastoma cells, stronger effect = higher value;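 also: cells exposed to compound for four days; 0% = vehicle DMSO and 100% = cell killing by high DMSO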
# [4] = growth inhibition, single agents and combos, ICB984, cell-based, cisplatin or BGB combos, synergistic combos for chromothripsis tumors (AID 1671451; call rule not given here;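 also: cells exposed for 96 hours before readout; 0% = vehicle DMSO and 100% = killing by high DMSO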); settings: ICB984 medulloblastoma cells, drug combinations, stronger effect = higher value
# [5] = growth inhibition, single agents and combos, LFS_MB_1R, cell-based, cisplatin or BGB combos, synergistic combos for chromothripsis tumors (AID 1671452); settings: LFS_MB_1R medulloblastoma cells, stronger effect = higher value;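 also: cells exposed for 96 hours before readout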
# [6] = growth inhibition, single agents and combos, HTB85, cell-based, BGB or cisplatin IC20 combos, synergistic combos for chromothripsis tumors (AID 1671453); settings: HTB85 osteosarcoma cells, drug combinations, stronger effect = higher value;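 also: cells exposed for 96 hours before readout; 0% = vehicle DMSO and 100% = high DMSO killing control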
# [7] = growth inhibition, single agents and combos, CRL2098, cell-based, BGB or cisplatin IC20 combos, synergistic combos for chromothripsis tumors (AID 1671454); settings: CRL2098 osteosarcoma cells, drug combinations, stronger effect = higher value;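 also: cells exposed for 96 h before readout; 0% = vehicle DMSO and 100% = killing by high DMSO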
# [8] = growth inhibition, single agents and combos, HD-MB03, cell-based, BGB or cisplatin IC20 combos, synergistic combos for chromothripsis tumors (AID 1671455; in the data active = inhibition above about 83%;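 also: 0% = vehicle DMSO and 100% = high DMSO as cytotoxic control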); settings: HD-MB03 medulloblastoma cells, stronger effect = higher value
# [9] = growth inhibition, single agents and combos, UWB1.289, cell-based, BGB or cisplatin combos, synergistic combos for chromothripsis tumors (AID 1671456); settings: UWB1.289 ovarian carcinoma cells, stronger effect = higher value;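 also: cells exposed to compound for four days; 0% = vehicle DMSO and 100% = killing by high DMSO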
# [10] = growth inhibition, single agents and combos, LFS_MB_2R, cell-based, cisplatin combos, synergistic combos for chromothripsis tumors (AID 1671457); settings: LFS_MB_2R medulloblastoma cells, stronger effect = higher value;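 also: cells exposed to compound for four days before readout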
# [11] = growth inhibition, MDA-MB-436, cell-based, BGB or cisplatin combos, synergistic combos for chromothripsis tumors (AID 1671458; call rule not given here;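 also: cells exposed for 96 hours; 0% = vehicle DMSO and 100% = killing by high DMSO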); settings: MDA-MB-436 breast carcinoma growth inhibition, drug combinations, stronger effect = higher value
# [12] = UWB1.289_BRCA1 ovarian cancer growth, cell-based, BGB or cisplatin combinations (AID 1671459); settings: UWB1.289 BRCA1 ovarian carcinoma, drug combinations, stronger effect = higher value
# [13] = drug combination toxicity in non-malignant astrocytes – cell-based, BGB or cisplatin IC20 combos, cytotoxicity control for chromothriptic childhood tumor combination screen (AID 1671460); settings: Human astrocytes, viability inhibition, drug combinations, at 0.5 µM, stronger effect = higher value;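 also: cells exposed to compounds for 96 hours before viability readout; 0% = vehicle and 100% = killing control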
# [14] = RCMB18 cell growth, single agent and combined, cisplatin and BGB IC40 combos (AID 1671462); settings: RCMB18 medulloblastoma cells, stronger effect = higher value;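 also: cells exposed to compound for four days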
# [15] = CRL1545 cell growth, single agent and combined, cisplatin and BGB IC20 combos (AID 1671464); settings: CRL1545 osteosarcoma cells, stronger effect = higher value;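 also: cells exposed to compound for 96 hours before readout; 0% = vehicle DMSO and 100% = high DMSO killing control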
# [16] = measured here: combination with BGB IC40, at 0.05 µM
# [17] = measured here: with BGB IC20 combination, at 0.5 µM
# [18] = measured here: with cisplatin IC20 combination, at 0.5 µM
# [19] = measured here: combination with cisplatin, at 0.5 µM
# [20] = measured here: combination with cisplatin, at 5 µM
smiles,measurement,setting,value
CCc1c2c(nc3ccc(OC(=O)N4CCC(N5CCCCC5)CC4)cc13)-c1cc3c(c(=O)n1C2)COC(=O)C3(O)CC (stereo not given),inhibition,[1]; [16],-19.5% and -4.73% and -44.6%
same,inhibition,[2]; at 0.5 µM,-22.5% (inactive) and 1.41% (inactive) and -20.7% (inactive)
CNc1cc(-c2cccc(Cl)c2Cl)nc(N)n1,inhibition,"[1]; at 0.5 µM, stronger effect = higher value",-8.18% (inactive) and -26.7% (inactive)
same,inhibition,"[1]; measured here: combination with BGB IC20, at 0.005 µM",12.7% and 6.36%
same,inhibition,"[1]; measured here: combination with BGB IC40, at 0.005 µM",-26.9% and -34.5%
same,inhibition,[1]; [16],-17.6% and -7.49%
same,inhibition,"[1]; measured here: combination with cisplatin, at 0.5 µM, stronger effect = higher value",-22.4% and -20%
same,inhibition,"[1]; measured here: combination with cisplatin, at 5 µM, stronger effect = higher value",-7.76% and -6.35%
same,inhibition,"[3]; BGB combo, at 5 µM",48.2% and 55.5%
same,inhibition,[3]; at 0.5 µM,-17.8% (inactive) and -6.13% (inactive)
same,inhibition,"[3]; cisplatin combo, at 5 µM",48.9% and 48.7%
same,inhibition,[3]; [17],-27.7% and -11%
same,inhibition,[3]; [18],-24.8% and -0.815%
same,inhibition,"[3]; single agent, at 5 µM",76.2% and 85.6%
same,inhibition,"[4]; BGB IC20 combo, at 0.005 µM",-21.8% and -29.5%
same,inhibition,"[4]; BGB IC40 combo, at 0.005 µM",-56.1% and -31.8%
same,inhibition,"[4]; BGB IC40 combo, at 0.05 µM",-22.7% and -34.1%
same,inhibition,[4]; at 0.5 µM,-44.2% (inactive) and -25.3% (inactive)
same,inhibition,"[4]; cisplatin combo, at 0.05 µM",-27.5% and -41.1%
same,inhibition,"[4]; cisplatin combo, at 0.5 µM",-72.1% and -45.6%
same,inhibition,"[4]; cisplatin combo, at 5 µM",-47.7% and -22.7%
same,inhibition,"[4]; measured here: 5 uM single agent, at 5 µM",-10.2% and -10.7%
same,inhibition,[5]; at 0.5 µM,-34.6% (inactive) and -4.83% (inactive)
same,inhibition,[5]; [16],-68.3% and -4.85%
same,inhibition,[5]; [19],-61.7% and -26.6%
same,inhibition,[5]; [20],-37.7% and -6.6%
same,inhibition,[6]; at 0.5 µM,-10% (inactive) and -11.4% (inactive)
same,inhibition,"[6]; measured here: with BGB IC20, at 0.5 µM",-16.2% and -6.99%
same,inhibition,"[6]; measured here: with BGB IC20, at 5 µM",35.9% and 44.4%
same,inhibition,"[6]; measured here: with cisplatin IC20, at 0.5 µM",-19.3% and -24.6%
same,inhibition,"[6]; measured here: with cisplatin IC20, at 5 µM",46.5% and 52.3%
same,inhibition,"[6]; single agent, at 5 µM",86.8% and 87.8%
same,inhibition,[7]; at 0.5 µM,-44.3% (inactive) and -58.9% (inactive)
same,inhibition,"[7]; measured here: combination with BGB at IC20, at 0.5 µM",-56.3% and -39.2%
same,inhibition,"[7]; measured here: combination with cisplatin at IC20, at 0.5 µM",-66.3% and -96.2%
same,inhibition,[8]; at 0.5 µM,7.62% (inactive) and 7.36% (inactive)
same,inhibition,"[8]; measured here: combo with BGB at IC20, at 0.5 µM",6.39% and 25.3%
same,inhibition,"[8]; measured here: combo with cisplatin at IC20, at 0.5 µM",10.3% and -5.76%
same,inhibition,[9]; at 0.5 µM,-17.7% (inactive) and -11.8% (inactive)
same,inhibition,"[9]; measured here: inhibition with BGB combination, at 0.05 µM",-38.9% and -10.5%
same,inhibition,"[9]; measured here: inhibition with cisplatin combination, at 0.05 µM",-22.8% and -21.6%
same,inhibition,[10]; at 0.5 µM,-20.6% (inactive) and -7.54% (inactive)
same,inhibition,[10]; [19],-10.7% and -19.4%
same,inhibition,[10]; [20],-1.17% and -0.403%
same,inhibition,[11]; at 0.5 µM,-4.77% (inactive) and 5.99% (inactive)
same,inhibition,"[11]; measured here: BGB combination, at 0.5 µM",-12.3% and -2.46%
same,inhibition,"[11]; measured here: BGB combination, at 5 µM",12% and 36.8%
same,inhibition,"[11]; measured here: cisplatin combination, at 0.5 µM",-5.91% and 6.1%
same,inhibition,"[11]; measured here: cisplatin combination, at 5 µM",53.8% and 59%
same,inhibition,"[12]; BGB combination, concentration series, at 5 µM",25.6% and 35%
same,inhibition,[12]; at 0.5 µM,-10.5% (inactive) and -13.3% (inactive)
same,inhibition,"[12]; cisplatin combination, concentration series, at 5 µM",31% and 30.9%
same,inhibition,[13],-0.46% (inactive) and -4.98% (inactive)
same,inhibition,[13]; measured here: combo with BGB IC20,-4.03% and -6.91%
same,inhibition,[13]; measured here: combo with cisplatin IC20,5.16% and -6.91%
same,inhibition,[2]; at 0.5 µM,-12.1% (inactive) and 5.54% (inactive)
same,inhibition,"[2]; cisplatin combination, at 0.5 µM",-10.6% and -1.11%
same,inhibition,"[2]; cisplatin combination, at 5 µM",8.87% and -169%
same,inhibition,"[2]; measured here: BGB IC40 combination 0.05 uM, at 0.05 µM",37% and -7.52%
same,inhibition,"[2]; single agent, at 5 µM",37.7% and 19.1%
same,inhibition,[14]; at 0.5 µM,-17.1% (inactive) and -8.27% (inactive)
same,inhibition,"[14]; cisplatin combo, at 5 µM",-4.48% and -9.87%
same,inhibition,"[14]; measured here: BGB IC40 combination, at 0.05 µM",-4.59% and 4.5%
same,inhibition,[14]; [19],-16.3% and -34.1%
same,inhibition,"[14]; single agent, at 5 µM",-7.05% and 22%
same,inhibition,[15]; at 0.5 µM,-60.9% (inactive) and -11.4% (inactive)
same,inhibition,[15]; [17],-68.8% and -40.3%
same,inhibition,[15]; [18],-56.9% and 1.42%
same,inhibition,"[15]; single agent, at 0.05 µM",-40.9% and -9.94%
same,inhibition,"[15]; single agent, at 5 µM",58.9% and 60.8%
